Source: PubChem BioAssay
SARS PLpro yeast: SARS-CoV PLP inhibition in yeast; Potency, µM (highest dose often 32.9 µM), without a hit: at the highest dose activity, positive = growth rescue, usual class: activators; S. cerevisiae expressing SARS-CoV PLpro, growth rescue; actives 0.19% (n = 330,000); note: potency is the fitted concentration of half-maximal effect; 0% is about no effect; nearly all actives have a fitted effect of over 55% in size
CHX counter: counter-screen for Shiga toxin inhibitors: cycloheximide protein synthesis inhibition; cell reporter, cycloheximide protein synthesis inhibition counterscreen; max response, %; actives 12% (n = 300,000); in the data active = max response mostly above about 13%, no sharp cut-off; inactive = mostly below about 14%; note: read at 38.3 µM for the half of the compounds with a filed dose; 0% is about no effect
LmPK inh: inhibitors of Leishmania mexicana pyruvate kinase | Q27686 | purified LmPK, Kinase-Glo ATP luminescence, 1 h | Potency, µM (doses to about 57.5 µM), inactives show at the top dose activity change, negative = inhibition, usual class: inhibitors | actives 0.37% (n = 290,000) | AID 1721; active = well fitted curve in the direction sought with a large enough effect; inconclusive = small, poorly fitted or top-dose-only effect, or another doubt; inactive = no such curve, though single readings can be large; an effect the other way counts as inactive or inconclusive; note: potency is the fitted concentration of half-maximal effect; % is set by controls: 0 for no effect and ±100 for the full control effect
Target sequence (Q27686 whole entry, looked up): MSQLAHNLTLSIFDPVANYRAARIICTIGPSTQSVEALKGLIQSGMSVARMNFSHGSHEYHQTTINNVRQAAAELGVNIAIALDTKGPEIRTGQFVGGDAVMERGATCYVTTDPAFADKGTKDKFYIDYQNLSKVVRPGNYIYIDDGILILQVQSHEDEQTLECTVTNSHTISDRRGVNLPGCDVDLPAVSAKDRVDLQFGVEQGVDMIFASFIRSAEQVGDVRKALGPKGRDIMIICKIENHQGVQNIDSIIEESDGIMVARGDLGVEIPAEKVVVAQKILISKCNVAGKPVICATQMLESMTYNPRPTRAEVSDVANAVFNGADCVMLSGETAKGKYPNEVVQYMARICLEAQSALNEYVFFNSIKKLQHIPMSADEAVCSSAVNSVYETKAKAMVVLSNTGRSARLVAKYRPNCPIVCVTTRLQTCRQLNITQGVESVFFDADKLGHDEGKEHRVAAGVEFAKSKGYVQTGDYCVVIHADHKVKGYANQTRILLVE
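qHTS format; LmPK 0.1 nM; substrates PEP 0.5 mM and ADP 0.1 mM. One-hour room-temperature incubation, then coupled luciferase luminescence; 0.5 nM enzyme wells mark activation.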
Shiga toxin inh: inhibitors of Shiga toxin in Vero cells; AID 2315; inhibition, % at 38.7 µM; actives 9.2% (n = 290,000); Vero cells, Shiga toxin protein synthesis inhibition reporter; in the data active = inhibition mostly above about 28%, no sharp cut-off; inactive = mostly below about 43%; note: 0% is about no effect
NS1 function inh: inhibitors of influenza NS1 protein function; Potency, µM (titrated, usually from 46.1 µM), inactives show top-dose activity, positive = more growth; actives 0.4% (n = 270,000); AID 2326; note: potency is the fitted concentration of half-maximal effect; actives are rising curves; nearly all actives have a fitted effect of over 50% in size
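Recovery from NS1-induced slow growth read by OD600 in budding yeast switched to galactose assay medium (pH 6.0, -URA) at 1:100 dilution. Compound 23 nl per well; the matching strain lacking NS1 serves as control.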
TbPYK inhibitor: T. brucei pyruvate kinase inhibition; Q57TT1; TbPYK enzyme, Kinase-Glo Plus ATP luminescence, 45 min; Potency, µM (titrated, usually from 76.8 µM), for the others: at the highest dose activity, negative = inhibition, actives largely listed as inhibitors; actives 0.12% (n = 410,000); AID 624173; active = well fitted curve in the direction sought with a large enough effect; inconclusive = small, poorly fitted or top-dose-only effect, or another doubt; inactive = no such curve, though single readings can be large; an effect the other way counts as inactive or inconclusive; note: potency is the fitted concentration of half-maximal effect; % is set by controls: 0 for no effect and ±100 for the full control effect; nearly all actives have a fitted effect of over 50% in size
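Activity of T. brucei pyruvate kinase was followed by Kinase-Glo Plus luminescence after the enzyme reacted 45 min at room temperature with 130 uM ADP (final) and substrate. Test compounds were added before ADP at multiple concentrations.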
The depositor's hits bear a star; ? = inconclusive; . = no result shown. Many of the other results were omitted from the sample, so hits are more common in it than they were. Unless noted, calls come from the whole dose curve.

SMILES | SARS PLpro yeast | CHX counter | LmPK inh | Shiga toxin inh | NS1 function inh | TbPYK inhibitor
Cc1cc(=O)[nH]c(N/N=C/c2ccc(F)cc2)n1 | -2% | 13* | -16% | 9 | 4% | 3%
S=C(Nc1ccc(Cl)cc1Cl)NC1CCN(Cc2ccccc2)CC1 | -23% | 1 | 0% | -4 | -5% | -6%
COc1ccccc1NC(=O)CC(=O)c1ccccc1 | -1% | 44 | 1% | 55* | 0% | -5%
Cc1cc(-c2nnc(CCC(=O)N(C)CCc3ccccc3)o2)no1 | 0% | 19* | -1% | 74* | -6% | -1%
CN1OC[C@@H]2CN(S(=O)(=O)c3cccc(C(F)(F)F)c3)[C@H](c3ccc(N4CCCCC4)cc3)C[C@@H]21 | . | . | . | . | . | -1%
N/C(=N\OC(=O)Cc1ccc(-c2ccccc2)cc1)c1cccnc1 | -3% | 14 | 4% | 4 | -21% | -24%
Cc1ccc(CNC(=O)c2ccc(Br)o2)cc1 | -25% | 20* | 2% | 75 | -67% | -4%
c1ccc2[nH]c(SCCN3CCOCC3)nc2c1 | 3% | 20* | 7% | 25 | -4% | 0%
CC(=O)/C=C(\C)Nc1ccc(-c2cnc(-c3ccccc3)o2)cc1 | ? | 83* | -4% | 130* | -74% | -2%
O=c1oc2cc(Br)ccc2n1CSC1=NCCS1 | -3% | 34* | 5% | 100* | -39% | -8%
CN(C)CCCNC(=O)COc1ccc(Br)cc1Cl | 13% | 1 | -1% | -23 | -1% | 6%
O=C(NCCc1ccccc1)c1noc2c1CCc1ccccc1-2 | 3% | 19* | 4% | 39* | -14% | 6%
CC(C)(C)n1cc(C(=O)c2ccc3ccccc3c2O)cn1 | -1% | 25 | -2% | 46* | . | -1%
CCC(CO)Oc1cc(NCc2ccccn2)c2ncn(C(C)C)c2c1 (centres undefined) | 4% | . | . | . | . | -9%
Nc1ccc(-c2cnc(-c3ccc(N)cc3)nc2)cc1 | 6% | 51* | 1% | 33 | 1% | -3%
COc1ccc(-c2csc(Nc3ncccc3C)n2)cc1OC | -4% | 34* | -4% | 139* | -12% | -5%
c1ccc2nc3c(nc2c1)[nH]c1ccccc13 | -17% | 64* | -10% | 103* | -36% | -4%
COc1ccccc1OCC(=O)N(Cc1nc(-c2ccccc2)no1)C1CCCCC1 | -25% | 15* | -1% | 43 | -46% | 1%
COc1ccc(Nc2nc(-c3ccccc3)c(C(=O)Nc3cccnc3)s2)cc1 | -3% | 24 | 5% | 38 | . | 1%
N=c1oc2ccccc2cc1C(=O)NC1CCCCCC1 | 2% | 56* | 1% | 123* | 12% | 8%
Cc1cccc(NC(=O)c2ccc(OCc3c(C)noc3C)cc2)n1 | . | . | . | . | . | 0%
COc1ccc(NC(=O)COC(=O)c2cc(C)oc2C)c([N+](=O)[O-])c1 | 9% | . | . | . | . | -1%
O=C(O)C1C2C=CC(C2)C1C(=O)NCCCc1ccccc1 (centres undefined) | -6% | -1 | -1% | 13 | -4% | -2%
CCc1cc2c(SCC(=O)O)ncnc2s1 | 2% | 5 | 4% | -17 | 9% | 3%
N/C(=N\OC(=O)CC1CCCCC1)c1cccc([N+](=O)[O-])c1 | -31% | 35* | 2% | 83* | -43% | 1%
SMILES | SARS PLpro yeast | CHX counter | LmPK inh | Shiga toxin inh | NS1 function inh | TbPYK inhibitor
Cc1ccc(NCCC(=O)c2cccc([N+](=O)[O-])c2)cc1 | -29% | 29* | -6% | 19* | 21% | -15%
Cc1cccc(NC(=O)c2ccc(NCC3CCCO3)c([N+](=O)[O-])c2)n1 (centres undefined) | -1% | 19* | 0% | 68* | . | -4%
Cn1c(NCc2ccco2)nc2ccccc21 | 7% | 12* | -7% | 15 | -5% | -3%
CSCCOC(=O)COc1ccc(/C=N/NC(=O)c2nn(C)cc2Cl)cc1 | 16% | 28* | -3% | 59* | -51% | -7%
Nc1c(N(Cc2ccco2)C(=O)c2ccccc2F)c(=O)[nH]c(=O)n1Cc1ccccc1 | -1% | . | . | . | . | 3%
O=C(CSc1ccc2nnc(-c3ccc(F)cc3)n2n1)N1CCCc2ccccc21 | -10% | -4 | 1% | -12 | -1% | 3%
O=C(CSc1nc2ccccc2[nH]1)Nc1cccc(S(=O)(=O)N2CCOCC2)c1 | 0% | -1 | 10% | -4 | . | -4%
C(=C\c1ccccn1)/c1ccccn1 | -2% | 64* | -21% | 105* | 4% | -2%
COc1ccc(CCNC(=O)c2cc3ccccc3oc2=O)cc1 | -7% | 29* | 8% | 34* | -47% | 4%
COc1ccc(-c2cc(-c3ccccc3)nc(NN)n2)cc1OC | 1% | 17* | -10% | 35 | ? | -12%
COc1ccccc1Cc1c(-c2ccc(F)cc2)nc2cc(C)c(Br)c(C)n12 | . | . | . | . | . | 0%
CN(C)Cc1c(C(=O)N/N=C/C2CC=CCC2)nnn1-c1nonc1N (centres undefined) | 1% | -6 | -4% | -8 | 1% | -7%
C/C(=N\NC(N)=O)C1(C)CCCCC1 | -9% | -2 | -1% | -15 | 5% | 28%
Cc1cc(C)c(NC(=O)CSc2nccn2Cc2ccco2)c(C)c1 | . | . | . | . | . | -13%
Cc1c(C(=O)N/N=C/c2ccncc2)no[n+]1[O-] | 0% | 21* | -11% | -3 | 8% | -19%
COc1ccc(NC(=O)Nc2cc(C)ccn2)cc1 | . | . | . | . | -21% | -11%
O=C(CSc1ccccc1)Nc1nnc(COc2ccc(Cl)cc2)s1 | 10% | 65* | 8% | 61* | 11% | ?
Cc1cccn2c(=O)nc(SCC(=O)NCc3ccc(F)cc3)nc12 | -4% | . | . | . | . | 1%
O=C(Nc1ccccc1)N(Cc1c[nH]c2ccccc12)C1CCCCCC1 | . | . | . | . | . | -6%
Cc1ccc(NC(=O)Cn2cc(S(=O)(=O)N3CCCC3)c(S(=O)(=O)N3CCCC3)c2)cc1F | . | . | . | . | . | 2%
C=CCn1c(-c2cccs2)nc2nc3ccccc3nc21 | -4% | 30* | -9% | 45* | -71% | -6%
N#Cc1ccccc1OCC(=O)N(Cc1nnc(-c2ccccc2Cl)o1)C1CC1 | -1% | . | . | . | . | 3%
COc1ccccc1Cn1c(C)c(C(=O)NCCC#N)sc1=O | . | . | . | . | . | 7%
CCCNC(=O)CCC(=O)Nc1ncc(-c2ccc(C)cc2)n1C | 1% | 25* | -7% | 33* | -15% | 4%
CNC(=S)N1CCC(c2nc3ccccc3s2)CC1 | 0% | 28* | 1% | 46 | -2% | -5%
Cc1cc(NC(=O)c2ccc(C)c(C)c2)no1 | -4% | 37* | 4% | . | -32% | -7%
